# Data reported in the supplement of paper PMC7858590.
# “And” between values parts separate entries of the source, which are not always exact repeats. Identical values can stand only once. ± gives the standard deviation of the averaged measurements. The full ranking holds about 3,800 compounds; the median of “cell shape (eccentricity) Z-score vs DMSO control” is about 1.1, and the lowest 2% start at about -4.7. The list comes from a sample in which the lowest values are over-represented; it also holds similar structures and randomly drawn compounds.
# Tested on: human monocyte-derived macrophages (M0)
# Assay: cell shape (eccentricity) Z-score vs DMSO control; higher = more elongated, M2-like morphology
# Details: 20 µM; 24 h; macrophage state: M0 (M-CSF)
row,Structure (SMILES),cell shape (Z-score)
1,COCc1c(C(C)C)nc(C(C)C)c(/C=C/[C@@H](O)C[C@@H](O)CC(=O)O)c1-c1ccc(F)cc1,10.1 ± 0.39
2,COc1cc(C[C@@H]2COC(c3ccc(O[C@@H]4O[C@H](CO)[C@@H](O)[C@H](O)[C@H]4O)c(OC)c3)[C@@H]2CO)ccc1O[C@@H]1O[C@H](CO)[C@@H](O)[C@H](O)[C@H]1O (stereo not given in full),2.98
3,Nc1ccc(-c2nc3ccc(-c4nc5ccc(N)cc5[nH]4)cc3[nH]2)cc1,-0.879
4,CCC(C)n1ncn(-c2ccc(N3CCN(c4ccc(OC[C@H]5CO[C@](Cn6cncn6)(c6ccc(Cl)cc6Cl)O5)cc4)CC3)cc2)c1=O (stereo not given in full),0.541
5,CCOc1cc(/C=C(/C#N)C(N)=O)cc(CSc2ccccc2)c1O,2.62
6,COc1ccc(/C=C/C(=O)c2cc(O)ccc2O)cc1,2.34
7,Cc1cccc(-c2[nH]c(C(C)(C)C)nc2-c2ccc3nccnc3c2)n1,4.84
8,COc1cc(O)c2c(c1)C(=O)c1cc(C)cc(O)c1C2=O,2.65
9,COc1cc(C)c2c(c1C=O)Oc1c(c(C)c(O)c3c1C(O)OC3=O)OC2=O (stereo not given),-1.59
10,O=C(O)c1ccc(NCc2nc3cc4ccccc4cc3[nH]2)cc1,1.43
11,Cc1[nH]c2ccccc2c1CCNCc1ccc(/C=C/C(=O)NO)cc1,4.88 and 5.32
12,CO[C@@]12[C@@H]3NC3CN1C1=C(C(=O)C(N)=C(C)C1=O)[C@@H]2COC(N)=O (stereo not given in full),-5.51
13,Cc1c(OCC(F)(F)F)ccnc1CS(=O)c1nc2ccccc2[nH]1 (stereo not given),3.11
14,Cn1c(=O)c2c(n(C)c1=O)n(C)c(=O)n2C,0.458
15,CCCn1c(=O)c(C)cn2nc(N)nc12,3.53
16,C=C1[C@H]2CC[C@@]3(C)[C@H](c4ccoc4)OC(=O)C[C@]13O[C@H]1C[C@H](O)C(C)(C)[C@H](CC(=O)OC)[C@]12C,-1.66
17,CCN(CC)CCOc1ccc2c(c1)C(=O)c1cc(OCCN(CC)CC)ccc1-2,11.9
18,CC(C)(C)CC(C)(C)c1ccc(O)c(-n2nc3ccccc3n2)c1,-0.381
19,O=C(Nc1nc2ccc(NC(=O)C34C[C@H]5C[C@@H](C3)C[C@@H](C4)C5)cc2s1)c1ccccc1,-4.79
20,CNCCC(Oc1ccccc1OC)c1ccccc1 (stereo not given),1.09
21,CC(=O)OCC(=O)[C@H]1CCC2C3CC=C4C[C@@H](O)CC[C@]4(C)C3CC[C@@]21C (stereo not given in full),3.17
22,Cc1cc2cc3c(C)cc(=O)oc3c(C)c2o1,-4.76

row,Structure (SMILES),cell shape (Z-score)
1,CCCC(=O)Nc1ccc(OCC(O)CNC(C)C)c(C(C)=O)c1 (stereo not given),1.65
2,NC(=O)c1ccc(-c2nc(-c3ccc4c(c3)OCCO4)c(-c3ccccn3)[nH]2)cc1,4.12
3,CC1(C)C(=O)C=C[C@@]2(C)C1CC(=O)[C@]1(C)C2CC[C@@]2(C)[C@H](c3ccoc3)OC(=O)[C@H]3O[C@]321 (stereo not given in full),-1.42
4,COc1ccc(NC(=O)c2ccc(-c3ccc(-c4noc(C)n4)cc3C)cc2)cc1N1CCN(C)CC1,-0.626
5,Cc1ccc(O)c(N=Nc2ccccc2)n1,-7.89
6,CC(C)[C@@H]1CC[C@@]2(C)CCC[C@@](C)(O)[C@@H]2[C@H]1OC(=O)/C=C/c1ccccc1,2.15
7,CC(C)(C)CC(C)(C)c1ccc(OCCOCC[N+](C)(C)Cc2ccccc2)cc1,-0.216
8,CC(=O)O[C@H]1C[C@@H](O)C(C)(C)C2C[C@@H](OC(C)=O)[C@]3(C)C(CC[C@@]4(C)[C@H](c5ccoc5)OC(=O)C5OC543)[C@]21C (stereo not given in full),-2.78
9,COc1cc2c(c(OC)c1OC)-c1cc3c(cc1C[C@H]1C(=O)OC[C@@H]1C2)OCO3,0.816
10,C[C@H](CCC(=O)NCC(=O)O)[C@H]1CCC2C3C(C[C@H](O)[C@@]21C)[C@@]1(C)CC[C@@H](O)CC1C[C@H]3O (stereo not given in full),1.5
11,CC/C(=C(/CC)c1ccc(O)cc1)c1ccc(O)cc1,1.77
12,CC(=O)Oc1cc2c(c(C)c1OC(C)=O)CC=C1[C@@]2(C)CC[C@@]2(C)C3C[C@](C)(C(=O)O)CC[C@]3(C)CC[C@]12C (stereo not given in full),-13.8
13,N#CC(=C(N)Sc1ccc(N)cc1)c1ccccc1C(F)(F)F,4.79
14,Nc1ccc(/N=N/c2ccccc2)c(N)n1,-1.01
15,CCn1cc(C(=O)O)c(=O)c2cc(F)c(N3CCN(C)CC3)cc21,-1.21
16,NCCCCCc1cnc[nH]1,-0.662
17,O=C(Cc1ccc(O)cc1)OC1[C@@H](O)[C@@H](O)C(OC(=O)Cc2ccc(O)cc2)[C@H](O)[C@@H]1O (stereo not given in full),2.31
18,Cc1ccccc1NC(=N)Nc1ccccc1C,2.28
19,CC1OC(O[C@H]2[C@@H](O)C[C@@]3(C)C([C@H](O)C[C@]4(C)C3CC=C3[C@@H]5CC(C)(C)CC[C@]5(C(=O)OC5OC(C)C(OC6OCC(OC7OCC(O)C(OC8OCC(O)C(O)C8O)C7O)C(O)C6O)C(O)C5O)CC[C@]34C)[C@]2(C)CO)C(O)C(OC2OC(CO)C(O)C(O)C2O)C1O (stereo not given in full),0.543
20,CC1OC(O[C@H]2[C@@H](O)C[C@@]3(C)C(CC[C@]4(C)C3CC=C3[C@@H]5CC(C)(C)CC[C@]5(C(=O)OC5OC(C)C(OC6OCC(OC7OCC(O)C(OC8OCC(O)C(O)C8O)C7O)C(O)C6O)C(O)C5O)CC[C@]34C)[C@]2(C)CO)C(O)C(OC2OC(CO)C(O)C(O)C2O)C1O (stereo not given in full),0.13
21,O=C(NOCC(O)CO)c1cc(Br)c(F)c(F)c1Nc1ccc(I)cc1F (stereo not given),-0.375
22,COC1=CC(=O)CC(C)C12Oc1cc(OC)cc(O)c1C2=O (stereo not given),1.27

row,Structure (SMILES),cell shape (Z-score)
1,C[C@@H](NC(=O)/C(C#N)=C\c1ccc(O)c(O)c1)c1ccccc1,0.038
2,O=C(Nc1ccccc1)c1cc([N+](=O)[O-])ccc1Cl,-1.03
3,N=C(N)NCCNS(=O)(=O)c1cccc2cnccc12,5.63
4,CC(=O)O[C@H]1CC[C@@]2(C)C(C[C@@H](OC(C)=O)[C@]3(C)C2CC[C@@]2(C)[C@H](c4ccoc4)OC(=O)[C@H]4O[C@]423)C1(C)C (stereo not given in full),-2.07
5,CO[C@@H]1CC(OC2CCC3(C)C(CCC45CCC(C6=CC(=O)OC6)C(C)(CCC43)C5=O)C2)O[C@H](C)[C@@H]1O[C@@H]1O[C@H](CO[C@@H]2O[C@H](CO)[C@@H](O)[C@H](O)[C@H]2O)[C@@H](O)[C@H](O)[C@H]1O (stereo not given in full),1.71
6,CN1CCN(CCOc2cc(OC3CCOCC3)c3c(Nc4c(Cl)ccc5c4OCO5)ncnc3c2)CC1,5.59
7,CCCCCCCCc1ccc(-c2ccc(C(=O)O)cc2)cc1,7.84
8,C/C(=C\CC[C@@H](C)[C@H]1CC[C@@]2(C)C3CC[C@H]4C(C)(C)[C@@H](OC5OC(CO)C(OC6OC(CO)C(O)C(O)C6O)C(O)C5O)CC[C@@]45C[C@@]35CC(O)[C@]12C)C(=O)O (stereo not given in full),0.155
9,COCCCOc1ccnc(CS(=O)c2nc3ccccc3[nH]2)c1C (stereo not given),-6.29
10,C=C1CCC2(C(=O)OC3OC(CO)C(O)C(O)C3O)CCC3(C)C(=CCC4C5(C)CC(O)C(OC6OCC(O)C(O)C6OC6OC(CO)C(O)C(O)C6O)C(C)(CO)C5CCC43C)C2C1 (stereo not given),0.275
11,CC(=O)O[C@@H]1CC2C(C)(C)C(=O)C=C[C@]2(C)C2CC[C@@]3(C)[C@H](c4ccoc4)OC(=O)[C@H]4O[C@]43[C@@]21C (stereo not given in full),-4.89
12,COc1cc2nc(N3CCCN(C)CC3)nc(NC3CCN(Cc4ccccc4)CC3)c2cc1OC,3.25
13,C/C(=C\Cc1c(O[C@@H]2O[C@H](CO)[C@@H](O)[C@H](O)[C@H]2O)ccc2ccc(=O)oc12)CO,0.962 ± 0.97
14,Cc1cc(O)c(C=O)c2c1C(=O)Oc1c(C)c(O)c3c(c1O2)C(O)OC3=O (stereo not given),1.11
15,O=C(CCCc1ccc(-c2ccccc2F)cc1)Nc1ccc(O)cc1,-4.74
16,CC1(C)CC[C@@]2(C(=O)O[C@@H]3O[C@H](CO)[C@@H](O)[C@H](O)[C@H]3O)C(C1)C1=CCC3[C@@]4(C)CC[C@@H](O[C@@H]5O[C@H](C(=O)O)[C@@H](O[C@@H]6OC[C@@H](O)[C@H](O)[C@H]6O)[C@H](O)[C@H]5O)C(C)(C)C4CC[C@@]3(C)[C@]1(C)C[C@H]2O (stereo not given in full),1.81
17,COc1ccc(C(=C2C(=O)Nc3ccccc32)c2ccc(OC)cc2)cc1,1.61
18,C=C(C(=O)O[C@H]1CC=C(C)C[C@H](O)[C@H]2[C@H](C)C(=O)O[C@@H]2/C=C/1C)[C@@H]1CCC(=C)[C@@H]2C[C@H](O[C@@H]3O[C@H](CO[C@H]4OC[C@](O)(CO)[C@H]4O)[C@@H](O)[C@H](O)[C@H]3O)C(=C)[C@@H]2C1,-4.65
19,OC(CN1CCNCC1)Cn1c2ccc(Br)cc2c2cc(Br)ccc21 (stereo not given),-4.09
20,Oc1ccc(-c2nc(-c3ccc(F)cc3)c(-c3ccncc3)[nH]2)cc1,-5.27
21,Cc1cc(NS(=O)(=O)c2ccc(N)cc2)no1,-8.11
